Screening results as filed in PubChem BioAssay.
3CLpro inhibitor: SARS-CoV 3CLpro protease inhibition; recombinant SARS-CoV 3CLpro, quenched FRET peptide cleavage; inhibition, % at 6 µM; 290,000 compounds, 0.14% hits; P0C6X7; AID 1706; in the data active means inhibition above about 12%
BJeLR lethal: kills HRASV12-expressing BJeLR cells | BJeLR (HRASV12) viability, CellTiter-Glo ATP luminescence, 48 h | inhibition, % (test concentration not listed) | 300,000 compounds, 0.17% hits | AID 1554; in the data active means inhibition above about 50%
DUSP3 inh: blocks human VHR1 dual specificity phosphatase. 290,000 compounds, 0.52% hits. P51452. recombinant VHR phosphatase, pNPP absorbance. inhibition, % at 13.3 µM; in the data active means inhibition above about 50%
Target sequence (P51452 whole entry, looked up): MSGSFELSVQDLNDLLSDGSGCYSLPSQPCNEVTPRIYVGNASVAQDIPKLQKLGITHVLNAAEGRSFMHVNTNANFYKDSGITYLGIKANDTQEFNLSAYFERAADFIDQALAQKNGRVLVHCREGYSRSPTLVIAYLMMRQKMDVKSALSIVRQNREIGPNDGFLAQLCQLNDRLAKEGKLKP
PrPC TRFRET: cell surface PrPC inhibition, primary TR-FRET screen | P04156 | TR-FRET read-out | inhibition, % at 13.8 µM | 370,000 compounds, 0.43% hits | AID 720596; in the data active means inhibition above about 24%; further: 0% = median of the test wells and 100% = reference compound wells
An asterisk follows results filed as active; x = no result given; ! = not active in a repeat. Rows were chosen to be rich in hits. Some 1.1% of all compounds tested hit in one or more screens of this group.

SMILES	3CLpro inhibitor	BJeLR lethal	DUSP3 inh	PrPC TRFRET
COc1ccc(CCN2CC(C(=O)NCCc3ccccn3)CCC2=O)cc1 (stereo unspecified)	-3	1	18	0
Cc1[nH]c2ccccc2c1CC(=O)Nc1ccc(Nc2cccnc2)c(-c2ccc(OC(F)(F)F)cc2)c1	x	x	x	4
C=C1C(=O)OC2CC1C(O)CC(C)=CCCC(C)=CC(O)CC2C (stereo unspecified)	x	x	x	33*
CCc1ccc(NC(=O)[C@H](Cc2c[nH]c3ccccc23)NC(=O)[C@@H]2Cc3ccccc3CN2)cc1	3	59*	0	0
CCOC(=O)[C@]12Cc3cc(Cl)ccc3[C@H]1N(C1CCCCC1)C(=O)c1cc(OC)ccc12	x	x	x	47*
COc1ccccc1CC(=O)c1ccccc1OC	x	x	x	1
CC(C)OC(=O)CSc1nnc2c3ccccc3n(C)c2n1	-2	0	2	-11
COc1ccc(CC(NC(C)=O)C(=O)NC2CCN(C(=O)c3cccc(Cl)c3)CC2)cc1OC (stereo unspecified)	1	-11	53*	6
CCn1cc(CNC(=O)c2ccc(C)s2)cn1	3	8	57*	3
COc1cccc(C(C(=O)NC2CCCC2)N(Cc2cccnc2)C(=O)Cc2cccs2)c1 (stereo unspecified)	6	-7	50*	1
CCc1ccc(C(=O)NNc2ccccc2F)cc1	3	-2	5	21
COc1ccc(-c2cc(-c3ccccc3)nc(Cl)n2)cc1OC	3	-4	51*	2
CCN1CCN(C(CNS(=O)(=O)c2ccc(C)cc2)c2cccnc2)CC1 (stereo unspecified)	2	1	51*	-7
CC(=O)c1ccc(NC(=O)c2ccccc2Sc2ncnc3sc(C)c(C)c23)cc1	2	-3	10	7
O=[N+]([O-])c1ccc(N2CCN(c3cccc(Cl)c3)CC2)cn1	-4	-3	15	-2
CCC1CCCCN1S(=O)(=O)c1ccc([N+](=O)[O-])cc1 (stereo unspecified)	-5	-4	51*	-51
O=C1Nc2ccccc2-n2nnnc2C1N1CCN(c2ccc(F)cc2)CC1 (stereo unspecified)	x	x	x	-4
Nc1nnc(-c2cc3c(ccc4ccccc43)oc2=O)s1	-1	x	54*	x
Cc1cc(OCC(=O)NC2CC(C)(C)NC(C)(C)C2)c2c(C)cc(=O)oc2c1	-3	10	56*	7
Cc1cc2nc3ccc(=[N+](C)C)cc-3sc2cc1N	-1	57*	32	x
CCCCn1c(=O)c2c(nc3n2CCCN3Cc2ccccc2)n(C)c1=O	0	8	58*	3
CCOC(=O)C1CCC(=O)N1Cc1c[nH]c2ccccc12 (stereo unspecified)	x	x	x	5
O=C(CCCCCN1C(=O)c2cccc3cccc(c23)C1=O)NCc1cccnc1	1	80*	27	-2
CC(=O)Nc1ccc(S(=O)(=O)NCC(=O)Nc2ccc3c(c2)OCO3)cc1	x	x	x	2
CCSc1nsc(NC(=O)Nc2cccc(F)c2)n1	-1	15	11	40*
SMILES	3CLpro inhibitor	BJeLR lethal	DUSP3 inh	PrPC TRFRET
COc1ccc(C(C(=O)NC2CCCC2)N(C(=O)c2ccoc2C)c2ccc(C)cc2)cc1 (stereo unspecified)	8	6	5	3
Cc1[nH]n(-c2ccc(Br)cc2)c(=O)c1/C=N/NC(=O)c1ccccc1	-1	31	30	10
COc1ccc(OC)c(N(CCN2C(=O)c3ccccc3C2=O)C(=O)C2CCC(=O)C2C)c1 (stereo unspecified)	x	x	x	-6
Cc1ccc(-n2nc3cc(C)c(NC(=S)NC(=O)/C=C/c4ccco4)cc3n2)cc1	6	-3	20	18
Cc1nc(N)nc(N)c1CCCc1ccc(Cl)c(Cl)c1	x	57*	x	-3
Cc1cccnc1Nc1nc(-c2ccccn2)cs1	2	53*	16	24
CCOC(=O)[C@]12CCCCC/C=C\1N(Cc1ccc(OC)cc1)C(=O)[C@H]2CC(=O)NCC1CCCCC1	x	x	x	-1
O=C(COC(=O)c1ccc(C(F)(F)F)cc1)Nc1cccc(S(=O)(=O)N2CCCCC2)c1	x	x	x	1
CCOc1ccc(N2CC(O)=C(c3nc4ccccc4c(=O)[nH]3)C2=N)cc1	-2	8	56*	4
O=C1NC2(CCCCC2)N=C1c1ccc(Br)cc1	-4	4	55*	5
COc1ccc(/C(C)=N/NC(=O)CNC(=O)c2cccnc2)cc1OC	-5	-2	10	5
CCOC(=O)[C@@]12CCCC=C1N(CCc1ccc(Cl)cc1)C(=O)[C@H]2CC(=O)N1CCOCC1	x	x	x	-9
COc1ccc(CN2CCN(Cc3ccc4cc(F)ccc4n3)CC2CCO)c(C)c1C (stereo unspecified)	-1	-21	51*	0
CCN(CC)C(=O)CC[C@H]1CC[C@]2(CCCN(C(=O)c3cccnc3)C2)O1	x	x	x	2
CCCOc1cccn2c(N(C=O)Cc3ccc(OC)cc3)c(CC)nc12	x	x	x	8
CCOC(=O)[C@]12Cc3ccc(C)cc3[C@H]1N(C1CCCCC1)C(=O)c1ccccc12	x	x	x	33*
Cn1c(=O)c2c(nc3n2CC(CO)O3)n(C)c1=O (stereo unspecified)	-3	12	59*	5
CN1CCN(C(=O)c2ccc(-c3ccc(F)c(F)c3)c3ccoc23)CC1	x	x	x	3
Cc1cc(C(=O)N/N=C/c2ccc(-c3cccc(Br)c3)o2)n[nH]1	-3	4	-11	0
COc1ccc(CCNC(=O)c2c(O)c3ccccc3[nH]c2=O)cc1OC	1	0	x	-6
Cc1cccc(NC(=O)N2CCCC2)c1	0	-2	52*	-1
Cn1ncc2c(O/N=C(\N)c3ccc(C(C)(C)C)cc3)ncnc21	1	99*	4	x
COc1ccc(CNC(=O)COC(=O)CN2C(=O)C3CCCCC3C2=O)cc1 (stereo unspecified)	x	x	x	5
COc1ccc(Br)cc1S(=O)(=O)NCCN1CCOCC1	7	3	57*	5
O=C(c1cc2cc(F)ccc2[nH]1)N1CCN(C(=O)c2ccco2)CC1	0	0	-9	3
SMILES	3CLpro inhibitor	BJeLR lethal	DUSP3 inh	PrPC TRFRET
CC1(C(=O)NS(=O)(=O)Cc2ccccc2)CCN1C(=O)C1(c2ccc(Cl)cc2)CCC1 (stereo unspecified)	x	x	x	-2
COCCNc1nc(NCc2ccc(NC(C)=O)cc2)c2sc(-c3ccccc3)cc2n1	x	x	x	6
Cc1nc(N2CCN(Cc3ccc(Cl)cc3)CC2)c2oc3ccccc3c2n1	3	2	0	-1
CCN(CC)c1ccc(/C=N/Nc2ccc(C)cc2)c(O)c1	2	x	8	25*
O=C(Nc1cccc(F)c1)/C(=C/c1ccco1)NC(=O)c1ccco1	2	4	24	-1
CCN1CCSc2ccc(C(=O)NCc3ccc(OC(C)C)cc3)cc21	3	1	53*	6
CC(C)C[C@@H]1COc2cccc(N3CCCC3)c2S(=O)(=O)N1	x	x	x	-4
